Data on 39 targets can be found in the supplement of paper PMC10849652.

The full data set covers some 8,800 targets. This sample favours those with a hit. About 0.5% of all pairs of compound and target were hits.

UniProt Q8TDI0, sequence (Q8TDI0 whole entry, looked up): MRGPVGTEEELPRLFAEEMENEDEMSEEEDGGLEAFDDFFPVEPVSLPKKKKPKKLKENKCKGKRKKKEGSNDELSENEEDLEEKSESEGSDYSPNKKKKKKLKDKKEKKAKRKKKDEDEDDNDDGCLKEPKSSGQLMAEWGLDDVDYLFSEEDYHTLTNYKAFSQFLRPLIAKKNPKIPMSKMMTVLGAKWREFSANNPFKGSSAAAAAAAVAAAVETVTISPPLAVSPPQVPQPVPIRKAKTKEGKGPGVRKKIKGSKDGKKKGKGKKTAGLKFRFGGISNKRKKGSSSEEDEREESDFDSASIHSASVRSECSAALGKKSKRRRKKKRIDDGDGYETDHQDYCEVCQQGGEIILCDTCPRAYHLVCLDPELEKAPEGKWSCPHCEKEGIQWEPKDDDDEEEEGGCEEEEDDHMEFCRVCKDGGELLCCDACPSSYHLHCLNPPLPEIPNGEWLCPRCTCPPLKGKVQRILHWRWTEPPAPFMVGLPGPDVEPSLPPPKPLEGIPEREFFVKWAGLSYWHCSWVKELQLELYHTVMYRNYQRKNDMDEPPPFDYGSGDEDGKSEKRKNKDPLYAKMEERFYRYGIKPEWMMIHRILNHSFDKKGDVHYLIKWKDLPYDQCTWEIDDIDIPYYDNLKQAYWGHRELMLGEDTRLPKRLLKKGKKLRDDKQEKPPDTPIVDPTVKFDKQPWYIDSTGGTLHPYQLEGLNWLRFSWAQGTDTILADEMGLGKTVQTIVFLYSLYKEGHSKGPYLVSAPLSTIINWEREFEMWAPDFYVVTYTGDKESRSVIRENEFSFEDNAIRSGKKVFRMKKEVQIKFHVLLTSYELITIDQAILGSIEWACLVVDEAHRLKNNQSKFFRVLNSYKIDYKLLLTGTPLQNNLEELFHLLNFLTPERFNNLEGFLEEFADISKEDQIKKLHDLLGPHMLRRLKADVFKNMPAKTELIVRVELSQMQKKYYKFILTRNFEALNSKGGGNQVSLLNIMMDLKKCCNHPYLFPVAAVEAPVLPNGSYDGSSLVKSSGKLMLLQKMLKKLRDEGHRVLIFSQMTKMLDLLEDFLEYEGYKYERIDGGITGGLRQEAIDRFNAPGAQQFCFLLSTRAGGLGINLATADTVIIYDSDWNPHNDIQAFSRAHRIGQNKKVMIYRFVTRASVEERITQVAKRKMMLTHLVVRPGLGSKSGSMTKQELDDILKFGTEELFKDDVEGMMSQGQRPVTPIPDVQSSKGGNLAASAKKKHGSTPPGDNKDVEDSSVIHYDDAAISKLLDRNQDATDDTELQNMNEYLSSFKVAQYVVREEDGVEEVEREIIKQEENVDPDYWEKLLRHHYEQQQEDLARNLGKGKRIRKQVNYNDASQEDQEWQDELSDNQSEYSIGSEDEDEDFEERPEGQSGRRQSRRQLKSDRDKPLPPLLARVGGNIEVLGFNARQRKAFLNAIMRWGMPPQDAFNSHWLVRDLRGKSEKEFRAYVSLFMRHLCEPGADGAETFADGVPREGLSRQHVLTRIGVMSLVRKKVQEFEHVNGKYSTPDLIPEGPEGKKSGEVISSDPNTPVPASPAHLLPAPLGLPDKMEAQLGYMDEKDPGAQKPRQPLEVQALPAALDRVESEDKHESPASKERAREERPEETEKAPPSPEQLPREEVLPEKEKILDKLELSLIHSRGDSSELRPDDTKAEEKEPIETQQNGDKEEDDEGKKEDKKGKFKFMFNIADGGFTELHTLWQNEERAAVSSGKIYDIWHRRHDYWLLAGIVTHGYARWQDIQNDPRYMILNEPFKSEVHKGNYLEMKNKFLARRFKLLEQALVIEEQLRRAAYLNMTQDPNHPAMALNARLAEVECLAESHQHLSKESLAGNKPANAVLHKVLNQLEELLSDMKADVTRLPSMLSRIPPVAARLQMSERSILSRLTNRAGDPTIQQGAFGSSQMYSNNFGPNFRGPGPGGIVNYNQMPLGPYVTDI
UniProt Q8NBU5, sequence (Q8NBU5 whole entry, looked up): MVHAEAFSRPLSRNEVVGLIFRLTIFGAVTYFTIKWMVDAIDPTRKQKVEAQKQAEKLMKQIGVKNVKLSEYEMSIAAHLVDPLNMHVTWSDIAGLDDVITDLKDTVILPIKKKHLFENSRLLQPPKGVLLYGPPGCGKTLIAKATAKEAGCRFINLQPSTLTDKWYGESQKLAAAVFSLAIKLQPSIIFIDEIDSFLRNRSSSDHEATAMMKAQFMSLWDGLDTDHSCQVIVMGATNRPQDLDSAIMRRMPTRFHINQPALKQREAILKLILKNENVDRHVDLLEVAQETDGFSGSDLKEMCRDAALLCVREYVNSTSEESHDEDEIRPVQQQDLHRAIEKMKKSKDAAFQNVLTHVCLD
UniProt P24863, sequence (P24863 whole entry, looked up): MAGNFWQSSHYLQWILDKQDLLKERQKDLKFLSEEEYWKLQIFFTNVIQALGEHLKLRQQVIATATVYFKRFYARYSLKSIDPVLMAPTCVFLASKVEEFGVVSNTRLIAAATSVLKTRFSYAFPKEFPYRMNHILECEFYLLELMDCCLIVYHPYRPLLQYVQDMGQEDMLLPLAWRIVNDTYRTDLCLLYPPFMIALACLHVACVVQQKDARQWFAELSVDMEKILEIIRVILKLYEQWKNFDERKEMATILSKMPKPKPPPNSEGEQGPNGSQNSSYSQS
UniProt P54132, sequence (P54132 whole entry, looked up): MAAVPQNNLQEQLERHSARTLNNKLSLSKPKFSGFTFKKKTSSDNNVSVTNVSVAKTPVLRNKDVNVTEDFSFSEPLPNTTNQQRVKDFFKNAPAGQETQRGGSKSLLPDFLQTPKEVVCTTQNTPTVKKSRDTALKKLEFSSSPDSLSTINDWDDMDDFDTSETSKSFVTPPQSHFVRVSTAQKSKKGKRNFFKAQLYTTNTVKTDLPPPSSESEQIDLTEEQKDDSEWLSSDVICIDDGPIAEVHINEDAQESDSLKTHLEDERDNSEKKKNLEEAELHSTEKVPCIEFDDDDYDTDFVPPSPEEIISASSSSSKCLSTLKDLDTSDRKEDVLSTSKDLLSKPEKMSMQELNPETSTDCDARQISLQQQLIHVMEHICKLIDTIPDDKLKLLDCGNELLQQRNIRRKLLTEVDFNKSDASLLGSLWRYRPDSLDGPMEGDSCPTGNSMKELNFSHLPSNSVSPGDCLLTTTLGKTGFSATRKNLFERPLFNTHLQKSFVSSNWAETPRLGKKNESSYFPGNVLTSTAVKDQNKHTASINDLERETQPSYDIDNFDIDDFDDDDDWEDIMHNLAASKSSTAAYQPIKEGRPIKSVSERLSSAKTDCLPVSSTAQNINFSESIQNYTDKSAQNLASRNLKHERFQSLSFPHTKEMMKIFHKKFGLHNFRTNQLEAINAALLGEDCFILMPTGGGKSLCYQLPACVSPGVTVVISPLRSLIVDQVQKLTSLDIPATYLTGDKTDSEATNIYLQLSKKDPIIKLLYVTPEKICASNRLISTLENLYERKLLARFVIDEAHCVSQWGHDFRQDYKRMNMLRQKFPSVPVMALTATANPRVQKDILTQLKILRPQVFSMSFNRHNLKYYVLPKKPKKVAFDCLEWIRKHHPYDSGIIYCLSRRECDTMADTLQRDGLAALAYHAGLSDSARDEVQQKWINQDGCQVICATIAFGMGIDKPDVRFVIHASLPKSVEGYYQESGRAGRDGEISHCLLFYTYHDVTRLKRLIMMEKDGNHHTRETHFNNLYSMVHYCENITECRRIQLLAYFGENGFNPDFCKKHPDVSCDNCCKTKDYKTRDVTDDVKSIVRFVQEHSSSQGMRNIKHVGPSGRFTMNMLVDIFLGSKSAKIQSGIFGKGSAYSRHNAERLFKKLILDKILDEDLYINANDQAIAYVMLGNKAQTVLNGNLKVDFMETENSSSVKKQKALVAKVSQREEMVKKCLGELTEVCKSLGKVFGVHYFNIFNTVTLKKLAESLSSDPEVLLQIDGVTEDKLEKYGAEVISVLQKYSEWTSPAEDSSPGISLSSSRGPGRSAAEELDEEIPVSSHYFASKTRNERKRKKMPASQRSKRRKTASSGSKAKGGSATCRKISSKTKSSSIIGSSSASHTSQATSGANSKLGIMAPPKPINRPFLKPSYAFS
UniProt Q12981, sequence (Q12981 whole entry, looked up): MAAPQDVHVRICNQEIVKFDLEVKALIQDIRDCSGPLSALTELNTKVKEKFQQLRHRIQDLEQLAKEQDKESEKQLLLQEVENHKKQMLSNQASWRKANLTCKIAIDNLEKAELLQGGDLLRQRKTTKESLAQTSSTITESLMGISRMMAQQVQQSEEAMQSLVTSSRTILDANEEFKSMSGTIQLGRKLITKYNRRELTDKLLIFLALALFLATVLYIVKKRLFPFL
UniProt Q86WR0, sequence (Q86WR0 whole entry, looked up): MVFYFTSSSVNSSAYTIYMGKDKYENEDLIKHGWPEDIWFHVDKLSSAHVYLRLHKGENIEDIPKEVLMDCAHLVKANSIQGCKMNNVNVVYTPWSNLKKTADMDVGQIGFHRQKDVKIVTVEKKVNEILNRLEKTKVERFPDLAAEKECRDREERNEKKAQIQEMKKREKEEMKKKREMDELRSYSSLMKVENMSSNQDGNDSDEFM
UniProt O43709, sequence (O43709 whole entry, looked up): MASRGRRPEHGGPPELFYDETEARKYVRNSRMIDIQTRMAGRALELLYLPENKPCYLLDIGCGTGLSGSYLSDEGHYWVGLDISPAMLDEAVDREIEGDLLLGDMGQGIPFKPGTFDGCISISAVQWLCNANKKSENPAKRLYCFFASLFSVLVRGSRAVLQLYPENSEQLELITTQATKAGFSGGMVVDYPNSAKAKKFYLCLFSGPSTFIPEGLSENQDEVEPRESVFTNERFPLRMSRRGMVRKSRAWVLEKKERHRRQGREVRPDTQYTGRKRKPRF
UniProt Q8N4Q1, sequence (Q8N4Q1 whole entry, looked up): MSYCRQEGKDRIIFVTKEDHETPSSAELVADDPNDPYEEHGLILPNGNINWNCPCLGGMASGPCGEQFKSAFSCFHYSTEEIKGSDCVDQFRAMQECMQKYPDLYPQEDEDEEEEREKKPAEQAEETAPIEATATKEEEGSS
UniProt P18859, sequence (P18859 whole entry, looked up): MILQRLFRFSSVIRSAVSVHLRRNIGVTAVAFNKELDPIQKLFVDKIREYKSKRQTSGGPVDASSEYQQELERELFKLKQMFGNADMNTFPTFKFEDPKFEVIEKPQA

Compound in the first test: CN1CCc2c(c3ccccc3n2Cc2ccc(C(=O)NO)cc2)C1 [Tubastatin A]
In words: log2 fold change, soluble protein after heating vs DMSO (PISA); higher = thermal stabilisation; K562 lysate, 10 uM; active = over 0.2 and 3.5 SD of the protein, either way, in both replicates (recomputed). In a few lines: (§1)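 A 30 min treatment with 10 μM compound was applied to crude K562 extract at 1 mg/mL protein in PBS pH 7.4 with 1 mM MgCl2. Heating for 3 min spanned 48°C-58°C, after which aliquots were pooled, adjusted to 0.5% NP-40 at 4°C and spun at 21,000xg for 90 min. TMTpro 16plex LC-MS/MS of the supernatant, with channel sums equalised, gave values recorded as log-two fold change in thermal stability against solvent controls, from duplicates.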
With BRD4 (UniProt O60885), the log2 fold change was -0.001 (inactive).

In the case of CAMKK1 isoform 2 (UniProt Q8N5S9), the log2 fold change is -0.167 (inactive).

As for ATG13 isoform 2 (UniProt O75143), the log2 fold change is -0.035 (inactive).

With ATAD1 (UniProt Q8NBU5), the log2 fold change was -0.016 (inactive).

As for BSDC1 (UniProt Q9NW68), the log2 fold change is 0.052 (inactive).

In the case of ATP5PF isoform 2 (UniProt P18859), the log2 fold change was 0.146 (inactive).

As for CAD (UniProt P27708), the log2 fold change is -0.063 (inactive).

For the target CHCHD2 (UniProt Q9Y6H1), the log2 fold change is 0.031 (inactive).

As for CHCHD4 isoform 2 (UniProt Q8N4Q1), the log2 fold change was 0.026 (inactive).

Regarding CCNC (UniProt P24863), the log2 fold change is -0.079 (inactive).

In the case of CELF2 isoform 3 (UniProt O95319), the log2 fold change is -0.025 (inactive).

As for CEP120 (UniProt Q8N960), the log2 fold change was 0.098 (inactive).

With CCDC25 (UniProt Q86WR0), the log2 fold change was 0 (inactive).

For the target CELF1 isoform 4 (UniProt Q92879), the log2 fold change is -0.167 (inactive).

Take BNIP1 (UniProt Q12981): the log2 fold change was -0.045 (inactive).

In the case of CHD5 (UniProt Q8TDI0), the log2 fold change is -0.022 (inactive).

For the target ATP2B4 (UniProt P23634), the log2 fold change was 0.015 (inactive).

As for CANX isoform 2 (UniProt P27824), the log2 fold change is 0.05 (inactive).

As to BCKDK (UniProt O14874), the log2 fold change is -0.117 (inactive).

As to CCAR2 (UniProt Q8N163), the log2 fold change was -0.096 (inactive).

With CDC40 (UniProt O60508), the log2 fold change is 0.147 (inactive).

As for CDK5RAP2 (UniProt Q96SN8), the log2 fold change was -0.15 (inactive).

With CD63 (UniProt P08962), the log2 fold change is 0.023 (inactive).

In the case of ATR (UniProt Q13535), the log2 fold change was -0.067 (inactive).

In the case of CCDC47 (UniProt Q96A33), the log2 fold change is 0.016 (inactive).

Turning to CCNA2 (UniProt P20248), the log2 fold change is 0.011 (inactive).

CHD4 isoform 2 (UniProt Q14839): the log2 fold change was -0.069 (inactive).

As for CENPQ (UniProt Q7L2Z9), the log2 fold change is -0.016 (inactive).

BLM (UniProt P54132): the log2 fold change is -0.07 (inactive).

Take ATP6V0A2 (UniProt Q9Y487): the log2 fold change is 0.091 (inactive).

Turning to BTAF1 (UniProt O14981), the log2 fold change is -0.106 (inactive).

On to CDC42EP4 (UniProt Q9H3Q1), for which the log2 fold change is -0.013 (inactive).

For the target BMS1 (UniProt Q14692), the log2 fold change was -0.024 (inactive).

On to CDK9 isoform 2 (UniProt P50750), for which the log2 fold change is -0.042 (inactive).

For C12orf45 (UniProt Q8N5I9), the log2 fold change is 0.007 (inactive).

Turning to BCKDHB (UniProt P21953), the log2 fold change was 0.011 (inactive).

In the case of CDC45 isoform 3 (UniProt O75419), the log2 fold change is -0.138 (inactive).

Take BUD23 isoform 3 (UniProt O43709): the log2 fold change is 0.14 (inactive).

Take CARD9 (UniProt Q9H257): the log2 fold change was -0.099 (inactive).

Compound in the next test: CNC(=O)C1=CC=CC=C1NC2=NC(=NC=C2Cl)NC3=C(C=C(C=C3)N4CCOCC4)OC
The description is as above. In a few lines: as §1
For BRD4 (UniProt O60885), the log2 fold change was 0.02 (inactive).

With CAMKK1 isoform 2 (UniProt Q8N5S9), the log2 fold change is 0.305 (active).

Take ATG13 isoform 2 (UniProt O75143): the log2 fold change is 0.013 (inactive).

Consider ATAD1 (UniProt Q8NBU5), for which the log2 fold change is 0.045 (inactive).

Take BSDC1 (UniProt Q9NW68): the log2 fold change is 0.018 (inactive).

With ATP5PF isoform 2 (UniProt P18859), the log2 fold change is 0.042 (inactive).

CAD (UniProt P27708): the log2 fold change was 0.01 (inactive).

CHCHD2 (UniProt Q9Y6H1): the log2 fold change was -0.003 (inactive).

Regarding CHCHD4 isoform 2 (UniProt Q8N4Q1), the log2 fold change was 0.027 (inactive).

Turning to CCNC (UniProt P24863), the log2 fold change is -0.018 (inactive).

With CELF2 isoform 3 (UniProt O95319), the log2 fold change was 0.019 (inactive).

As for CEP120 (UniProt Q8N960), the log2 fold change is -0.096 (inactive).

For CCDC25 (UniProt Q86WR0), the log2 fold change was -0.012 (inactive).

Consider CELF1 isoform 4 (UniProt Q92879), for which the log2 fold change is 0.034 (inactive).

In the case of BNIP1 (UniProt Q12981), the log2 fold change was 0.055 (inactive).

With CHD5 (UniProt Q8TDI0), the log2 fold change was 0 (inactive).

With ATP2B4 (UniProt P23634), the log2 fold change was -0.006 (inactive).

Regarding CANX isoform 2 (UniProt P27824), the log2 fold change is -0.006 (inactive).

For the target BCKDK (UniProt O14874), the log2 fold change is -0.005 (inactive).

In the case of CCAR2 (UniProt Q8N163), the log2 fold change was 0.001 (inactive).

CDC40 (UniProt O60508): the log2 fold change is 0.045 (inactive).

With CDK5RAP2 (UniProt Q96SN8), the log2 fold change was 0.009 (inactive).

For CD63 (UniProt P08962), the log2 fold change was -0.013 (inactive).

Regarding ATR (UniProt Q13535), the log2 fold change was 0.029 (inactive).

As for CCDC47 (UniProt Q96A33), the log2 fold change is -0.015 (inactive).

As to CCNA2 (UniProt P20248), the log2 fold change is -0.002 (inactive).

Take CHD4 isoform 2 (UniProt Q14839): the log2 fold change was -0.014 (inactive).

On to CENPQ (UniProt Q7L2Z9), for which the log2 fold change was 0.032 (inactive).

Turning to BLM (UniProt P54132), the log2 fold change was 0.071 (inactive).

Regarding ATP6V0A2 (UniProt Q9Y487), the log2 fold change was 0.022 (inactive).

As for BTAF1 (UniProt O14981), the log2 fold change was 0.021 (inactive).

Turning to CDC42EP4 (UniProt Q9H3Q1), the log2 fold change was 0.041 (inactive).

Turning to BMS1 (UniProt Q14692), the log2 fold change was 0.042 (inactive).

Take CDK9 isoform 2 (UniProt P50750): the log2 fold change was 0.024 (inactive).

On to C12orf45 (UniProt Q8N5I9), for which the log2 fold change was 0.004 (inactive).

As to BCKDHB (UniProt P21953), the log2 fold change was 0.008 (inactive).

Take CDC45 isoform 3 (UniProt O75419): the log2 fold change was 0.031 (inactive).

As for BUD23 isoform 3 (UniProt O43709), the log2 fold change is 0.026 (inactive).

In the case of CARD9 (UniProt Q9H257), the log2 fold change is 0.043 (inactive).
